The source of these data is PubChem BioAssay (NCI).

Molecules are shown by their SMILES. About 83,000 compounds went through this panel and 20% of them were active in at least one assay; those are over-represented in the sample as a whole.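 Compound tested at a single concentration for 48 hours in 96-well plates; a percent growth value below 10 was scored as active.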 Unmarked numbers belong to inactive results. The source made the active and inactive calls.

Holding throughout (experiment): NCI-60 one-dose screen, 48 h (100 = growth as untreated, 0 = no growth, -100 = all killed)
One test relates to SK-MEL-2 melanoma. Particulars: 10 µM unless noted.
For the next test, the system named is EKVX NSCLC. Particulars: 10 µM unless noted.
The next test relates to SN12C renal. The settings on record: 10 µM unless noted.
The next test concerns UO-31 renal. Particulars: 10 µM unless noted.
For a further test, the system named is TK-10 renal. Particulars: 10 µM unless noted.
The subject of another test is A498 renal. Particulars: 10 µM unless noted.
The next test relates to CCRF-CEM leukemia. Particulars: 10 µM unless noted.
The subject of another test is MOLT-4 leukemia. The settings on record: 10 µM unless noted.
A further test deals with SR leukemia. The settings on record: 10 µM unless noted.
In another test the test system is RPMI-8226 leukemia. The settings on record: 10 µM unless noted.
In another test the test system is OVCAR-8 ovarian. The settings on record: 10 µM unless noted.
The subject of a further test is OVCAR-5 ovarian. The settings on record: 10 µM unless noted.
In the next test the test system is OVCAR-4 ovarian. Particulars: 10 µM unless noted.
A further test has as its system SK-OV-3 ovarian. Particulars: 10 µM unless noted.
Another test relates to IGROV1 ovarian. Particulars: 10 µM unless noted.
The next test deals with OVCAR-3 ovarian. The settings on record: 10 µM unless noted.
The test system of the next test is HS 578T breast. Particulars: 10 µM unless noted.
For another test, the system named is NCI/ADR-RES ovarian. Particulars: 10 µM unless noted.
A further test deals with ACHN renal. The settings on record: 10 µM unless noted.
The next test relates to CAKI-1 renal. Particulars: 10 µM.

For the compound `COc1cc2c(cc1OC)-c1c(oc3c4c(ccc3c1=O)OC(C)(C)C=C4)CO2`, the growth in the test on SK-MEL-2 melanoma was 74.3%; in the test on EKVX NSCLC, 57.7%; in the test with SN12C renal, 92.2%; in the test with UO-31 renal, 66.9%; in the test with TK-10 renal, 67.9%; in the test on A498 renal it was 56.1%. Moreover, the growth with CCRF-CEM leukemia is 69.5%; in the test with MOLT-4 leukemia, 55.1%; with SR leukemia, 42.6%; in the test on RPMI-8226 leukemia, 49.3%; in the test on OVCAR-8 ovarian, 67.7%; in the test with OVCAR-5 ovarian it was 89.3%. In addition, the growth in the test on OVCAR-4 ovarian is 41.8%; in the test on SK-OV-3 ovarian, 77.6%; in the test on IGROV1 ovarian it was 85%; in the test with OVCAR-3 ovarian, 63.7%; in the test on HS 578T breast, 99.8%; in the test on NCI/ADR-RES ovarian, 65.8%.
For the compound `Nc1ncnc2c1ncn2C1OC(COC(c2ccccc2)(c2ccccc2)c2ccccc2)C(O)C1O` (configuration not stated), the growth is 87.7% in the test with SK-MEL-2 melanoma; 91.6% with EKVX NSCLC; 93.7% in the test with SN12C renal; 80.5% in the test with UO-31 renal; 47.9% in the test with ACHN renal; 57.7% in the test on CAKI-1 renal. For the same compound, the growth is 103% in the test on A498 renal; 46.1% in the test on CCRF-CEM leukemia; 78.8% in the test on MOLT-4 leukemia; 89.6% in the test with SR leukemia; 82.1% in the test on RPMI-8226 leukemia; 96.7% in the test with OVCAR-8 ovarian. Besides, the growth in the test with OVCAR-5 ovarian was 85.7%; in the test with OVCAR-4 ovarian it was 95.2%; with SK-OV-3 ovarian, 123%; with IGROV1 ovarian it was 107%; with OVCAR-3 ovarian, 106%; in the test with HS 578T breast it was 84.1%. Also, in the test on NCI/ADR-RES ovarian, the growth is 89.2%.
Take `COc1ccc(-c2nn(-c3cccc(Cl)c3)cc2-c2cc(-c3ccc(Br)cc3)[nH]c(=O)c2C#N)cc1`: the growth in the test on SK-MEL-2 melanoma was 122%; in the test with EKVX NSCLC, 88.4%; in the test with SN12C renal it was 67.9%; in the test on UO-31 renal, 87.3%; in the test on ACHN renal, 91.8%; in the test on CAKI-1 renal, 82.9%. Also, the growth in the test on A498 renal is 102%; in the test with CCRF-CEM leukemia, 75.4%; in the test on MOLT-4 leukemia it was 76%; in the test with SR leukemia it was 35.6%; with RPMI-8226 leukemia, 75%; in the test on OVCAR-8 ovarian it was 77.9%. For the same compound, the growth was 105% in the test on OVCAR-5 ovarian; -34% (active) in the test on OVCAR-4 ovarian; 89.1% in the test with SK-OV-3 ovarian; 92.9% with IGROV1 ovarian; 68% in the test on OVCAR-3 ovarian; 33% in the test on HS 578T breast. Besides, the growth with NCI/ADR-RES ovarian was 65%.
As for `O=C1c2ccccc2OC=C(c2ccccc2)N1CCCCNc1ccc(F)cc1`, the growth in the test with SK-MEL-2 melanoma was 89.2%; in the test on EKVX NSCLC it was 96.8%; in the test with SN12C renal, 77.4%; with UO-31 renal, 53.5%; with ACHN renal, 97.5%; in the test on CAKI-1 renal, 85.8%. Further, the growth with A498 renal was 98.3%; with CCRF-CEM leukemia, 63.7%; in the test with MOLT-4 leukemia, 48.4%; with SR leukemia, 81%; in the test with RPMI-8226 leukemia, 69.8%; in the test with OVCAR-8 ovarian it was 80.6%. Further, the growth with OVCAR-5 ovarian was 95.7%; with OVCAR-4 ovarian, 89.9%; in the test on SK-OV-3 ovarian it was 67.9%; with IGROV1 ovarian, 81.9%; in the test on OVCAR-3 ovarian, 110%; in the test with HS 578T breast, 94.7%. Besides, in the test on NCI/ADR-RES ovarian, the growth is 85.8%.
For the compound `O=C1/C(=C/c2cccc3cnccc23)Cc2cc(F)ccc21`, the growth with SK-MEL-2 melanoma is 94.6%; in the test on EKVX NSCLC, 91.2%; in the test on SN12C renal, 94.6%; in the test on UO-31 renal it was 70.4%; in the test with ACHN renal, 95.7%; with CAKI-1 renal, 84.5%. Further, the growth in the test on A498 renal is 97.2%; in the test with CCRF-CEM leukemia, 110%; with MOLT-4 leukemia, 82.1%; in the test on SR leukemia, 84.6%; with RPMI-8226 leukemia, 85.9%; in the test with OVCAR-8 ovarian, 96.1%. For the same compound, the growth is 108% in the test on OVCAR-5 ovarian; 77% in the test with OVCAR-4 ovarian; 76.9% with SK-OV-3 ovarian; 85.9% with IGROV1 ovarian; 109% with OVCAR-3 ovarian; 109% in the test with HS 578T breast. The growth with NCI/ADR-RES ovarian is 90.7%.
Regarding `COc1ccc(Cl)cc1NC(=O)c1cc2c(n1C)-c1nc(NC(=O)C(C)C)sc1CC2`, the growth in the test with SK-MEL-2 melanoma was 64.6%; in the test on EKVX NSCLC, 91.3%; in the test on SN12C renal it was 94.5%; in the test with UO-31 renal, 76.7%; in the test with TK-10 renal, 92%; in the test with A498 renal it was 93.2%. Further, the growth was 84.4% with CCRF-CEM leukemia; 80.2% with MOLT-4 leukemia; 79.1% in the test with SR leukemia; 81.8% in the test with OVCAR-8 ovarian; 108% with OVCAR-5 ovarian; 66% with OVCAR-4 ovarian. For the same compound, the growth in the test with SK-OV-3 ovarian is 82.9%; with IGROV1 ovarian it was 104%; in the test on OVCAR-3 ovarian it was 111%; in the test on HS 578T breast, 83.4%; with NCI/ADR-RES ovarian it was 90.5%.
For `O=C1OC(N(Cc2ccc(Cl)cc2)c2ccccc2)c2ccccc21` (configuration not stated), the growth in the test on SK-MEL-2 melanoma is 94.4%; in the test with EKVX NSCLC, 102%; with SN12C renal, 94.6%; in the test on UO-31 renal, 94.5%; with ACHN renal it was 108%; with CAKI-1 renal it was 103%. The growth in the test on A498 renal is 90.1%; in the test on CCRF-CEM leukemia, 92.2%; with MOLT-4 leukemia it was 81.9%; in the test with SR leukemia it was 97.8%; in the test with RPMI-8226 leukemia it was 97.2%; in the test on OVCAR-8 ovarian, 107%. Besides, the growth in the test on OVCAR-5 ovarian is 109%; with OVCAR-4 ovarian it was 116%; with SK-OV-3 ovarian, 97.2%; in the test on IGROV1 ovarian it was 90.7%; with OVCAR-3 ovarian, 104%; in the test with HS 578T breast it was 108%.
As for `COc1ccc(-c2nnc(SCC(=O)N3CCN(c4cc5c(cc4F)c(=O)c(C(=O)O)cn5C4CC4)CC3)o2)cc1OC`, the growth is 103% in the test with SK-MEL-2 melanoma; 102% in the test on EKVX NSCLC; 97.6% with SN12C renal; 93.7% in the test with UO-31 renal; 102% with ACHN renal; 97.1% in the test on CAKI-1 renal. In addition, the growth with A498 renal is 96.7%; in the test on CCRF-CEM leukemia, 82.6%; with MOLT-4 leukemia it was 77.4%; with SR leukemia it was 90.6%; with RPMI-8226 leukemia, 90.1%; with OVCAR-8 ovarian, 96.9%. The growth in the test on OVCAR-5 ovarian is 96.2%; in the test on OVCAR-4 ovarian, 103%; with SK-OV-3 ovarian it was 84.2%; in the test on IGROV1 ovarian, 97.1%; in the test with OVCAR-3 ovarian it was 111%; in the test on HS 578T breast, 101%.
